Molecules are shown by their SMILES. “And” between values parts separate entries of the source, which are not always exact repeats. Identical values can stand only once. Compounds without any hit were thinned out: in the full panel of roughly 83,000, 20% have a hit.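 Step 1: grow cells in 96-well plates. Step 2: add test compound at a single concentration. Step 3: incubate 48 h. Step 4: record percent growth.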 The source made the active and inactive calls. How the source made its calls: active means growth percent below 10; inactive means the rest.

The assay relates to UACC-62 melanoma. Nature of the assay: NCI-60 one-dose screen, 48 h (100 = growth as untreated, 0 = no growth, -100 = all killed). The following applies: 10 µM unless noted.
For the molecule `Cc1ccnc2[nH]c(-c3ccc(F)cc3)cc(=O)c12`, the growth is -5.39% [100 µM] (active) and -36.2% [100 µM] (active).

With `CCOc1cc2c(cc1O)/C(=N\N)C[C@@H]1[C@@H]2CC[C@]2(C)[C@@H](O)CC[C@@H]12`, the growth is 17.1% [100 µM] (inactive) and -96.8% [100 µM] (active). As to `CC(C)(C)O/N=C/c1cc(NC(=S)c2ccsc2)ccc1Cl`, the growth was -90.7% [100 µM] (active) and -85.1% [100 µM] (active). `CC(=O)c1cc2c(s1)C(=O)c1scc(C(C)=O)c1C2=O`: the growth was -37.8% [100 µM] (active) and -81.8% [100 µM] (active).

For `CC(=O)O[C@@H]1C[C@@]2(C)[C@@H]3CC=C4[C@@H](C[C@H](O)C(=O)C4(C)C)[C@]3(C)C(=O)C[C@]2(C)[C@H]1[C@@](C)(O)C(=O)/C=C/C(C)(C)OC(C)=O`, the growth is -64.4% [100 µM] (active) and -99.7% [100 µM] (active). For `COC(=O)c1ccc(CCc2cc(O)c(Br)cc2O)cc1` the value was -96.8% [100 µM] (active) and -100% [100 µM] (active); for `CCOC(=O)/C(C#N)=C(/NNc1ccccc1)c1ccncc1C(=O)O`, 61.3% [100 µM] (inactive) and 11.4% [100 µM] (inactive); for `CC1OC(OC2C(O[C@H]3CC[C@@]4(C)C(=CC[C@H]5[C@@H]6C[C@@H]7O[C@]8(CC[C@H](C)CN8)[C@@H](C)[C@@H]7[C@@]6(C)CC[C@@H]54)C3)OC(CO)C(O)C2OC2OC(CO)C(O)C(O)C2O)C(O)C(O)C1O` (stereo not given in full), 96.6% [100 µM] (inactive) and -100% [100 µM] (active). For `O=c1c2ncn(C3CCCCO3)c2n(-c2ccccc2)c(=S)n1-c1ccccc1` (stereo not given) the value was 18.7% [100 µM] (inactive) and 4.84% [100 µM] (active); for `COC(=O)C(=O)C(C(=O)C(=O)Nc1ccccc1C(=O)OC)c1nc2ccc(C(=O)c3ccccc3)cc2[nH]c1=O` (stereo not given), 54.3% [100 µM] (inactive) and 12.8% [100 µM] (inactive); for `N#CC12COC3(CCCCC3C1(C#N)C#N)OC2=N` (stereo not given), -38.9% [100 µM] (active). For `C=C1CC(O)C2C(=C)C(=O)OC2C2C(C)C(=O)CC12` (stereo not given) the value was -89.7% [100 µM] (active) and -97.7% [100 µM] (active); for `CN(C)CCNc1ccc(NCC[N+](C)(C)Cc2ccc([N+](=O)[O-])cc2)c2c1C(=O)c1c(O)ccc(O)c1C2=O`, 24.1% [100 µM] (inactive) and 0.198% [100 µM] (active). In the case of `CC1(C)CCCC(C)(C2CCC3(C)C2C(O)CC2C4(C)CCC(O)C(C)(C)C4C(O)CC23C)O1` (stereo not given), the growth was -76.6% [100 µM] (active) and -83.9% [100 µM] (active). The value for `CC12NC(=C(C#N)C#N)C(C#N)=C3NC(N)=C(C#N)C(=C31)Oc1ccccc12` (stereo not given) was 7.06% [100 µM] (active) and -61.2% [100 µM] (active).

Values taken from PubChem BioAssay (NCI).
